AHR activator: AHR activators, primary screen, cell-based, luminescence, luciferase reporter, human; Aryl hydrocarbon receptor (Homo sapiens), P35869; AHR-responsive luciferase reporter cells; activation, % at 5 µM; hit rate 2.5% among 320,000; in the data active = activation above about 47%;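 note: 0% = vehicle wells and 100% = reference agonist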
DAX1 inh-1: DAX1 (NR0B1) inhibitors on StAR promoter, primary screen, cell-based, luminescence, SF-1 (NR5A1), full-length DAX-1; hit rate 1.1% among 370,000; inhibition, % at 6.8 µM; HEK293T StAR-luciferase reporter, SF-1/DAX-1 repression relief;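 active = inhibition above the mean over all tested compounds plus 3 SD, cut at about 3.6% in these data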;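 note: 0% = DAX-1 cells with DMSO and 100% = cells lacking DAX-1 with DMSO; higher inhibition means more luminescence from relief of DAX-1 repression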
hcDAF12 agonist: H. contortus DAF-12 nuclear receptor activators, primary screen, cell-based, luminescence, HEK293, lit1-tk-luc reporter; HEK293 hcDAF-12 lit1-tk-luc reporter; 0% DMSO, 100% Δ7-dafachronic acid; activation, % at 6.8 µM; hit rate 1.4% among 370,000;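 active = activation above the mean of all tested compounds plus 3 SD, cut at about 5.5% in these data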;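 note: 100% = response to 3 µM Δ7-dafachronic acid high control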
DAX1 inh-2: DAX1 (NR0B1) inhibitors, primary screen, cell-based, HEK293, Gal4-DAX1, luciferase luminescence | Nuclear receptor subfamily 0 group B member 1 (Homo sapiens), P51843 | HEK293 Gal4-DAX1 luciferase reporter | inhibition, % at 6.75 µM | hit rate 0.99% among 340,000 | AID 504766, 2011;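 active = inhibition above the mean over all tested compounds plus 3 SD, cut at about 4.2% in these data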;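 note: 0% = DAX1-transfected cells with DMSO and 100% = empty-vector control cells with DMSO; inhibition shows as a rise in luminescence from relieved DAX1 repression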
hgDAF-12 ag: H. glycines DAF-12 receptor agonists, primary screen, cell-based, luminescence, HEK293, GAL4 fusion, UAS-luciferase; Nuclear hormone receptor DAF-12 (Heterodera glycines), GAL4 fusion; HEK293 GAL4-hgDAF12 UAS-luciferase reporter, agonist luminescence; normalized to butyrate control; activation, % at 6.8 µM; hit rate 1.8% among 370,000;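 active = activation above a cutoff set at the mean of all screened compounds plus 3 SD, cut at about 10% in these data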;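 note: 0% = DMSO wells and 100% = sodium butyrate wells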
ssDAF12 agonist: S. stercoralis DAF-12 nuclear receptor activators, primary screen, cell-based, luminescence, HEK293, GRIP1 co-expression, lit1-tk-luc. Nuclear hormone receptor DAF-12 (Strongyloides stercoralis). HEK293 ssDAF-12/GRIP1 lit1-tk-luc reporter; % of 3 µM dafachronic acid response. activation, % at 6.8 µM. hit rate 1% among 370,000;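 active = activation above the mean over all tested compounds plus 3 SD, cut at about 0.9% in these data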;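 note: 0% = DMSO-only wells and 100% = 3 µM delta7-dafachronic acid wells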
DAX1 inh confirm: DAX1 (NR0B1) inhibitors relieving SF-1 repression, confirmation, cell-based, luminescence, HEK293T, full-length DAX-1, SF-1 activated StAR promoter. inhibition, % at 6.8 µM. shares compounds with DAX1 inh-1. AID 652134, 2013. hit rate 87% among 2,400. HEK293T StAR-promoter luciferase reporter, SF-1/DAX-1 repression;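 active = inhibition above the average of every tested compound plus 3 SD, cut at about 3.8% in these data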;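 note: 0% = DAX-1 cells with DMSO and 100% = no DAX-1 control cells with DMSO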
Target sequence (P51843 whole entry, looked up): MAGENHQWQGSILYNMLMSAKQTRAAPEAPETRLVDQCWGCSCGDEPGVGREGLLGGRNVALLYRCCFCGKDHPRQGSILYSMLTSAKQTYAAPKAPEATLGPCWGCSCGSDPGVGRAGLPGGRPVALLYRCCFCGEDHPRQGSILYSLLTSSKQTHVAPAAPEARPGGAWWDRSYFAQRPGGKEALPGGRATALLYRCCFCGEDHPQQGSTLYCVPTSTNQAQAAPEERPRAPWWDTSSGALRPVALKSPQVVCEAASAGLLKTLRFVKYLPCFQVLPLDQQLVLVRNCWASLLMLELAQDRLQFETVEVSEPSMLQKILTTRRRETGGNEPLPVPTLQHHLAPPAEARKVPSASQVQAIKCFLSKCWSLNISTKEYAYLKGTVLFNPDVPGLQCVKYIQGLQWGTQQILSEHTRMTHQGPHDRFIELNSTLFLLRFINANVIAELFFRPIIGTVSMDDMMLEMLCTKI
SF1 mutant ctr: StAR reporter signal changes without DAX1, counter-screen for DAX1 inhibitor project, cell-based, luminescence, AF-2 mutant SF-1, transactivation; inhibition, % at 6.8 µM; hit rate 78% among 2,400; shares compounds with DAX1 inh-1; HEK293 StAR-luciferase, SF-1 AF2 mutant;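 active = inhibition above the mean of all tested compounds plus 3 SD, cut at about 3% in these data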;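 note: 0% = DAX-1 transfected cells with DMSO and 100% = cells without DAX-1 with DMSO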
LXR ag: LXR agonists, Gal4 luciferase reporter, confirmation, counter-screen for hcDAF-12 agonist project, cell-based, luminescence, HEK293, H. contortus campaign. HEK293 Gal4-LXR tk-luc reporter, 24 h; normalized: DMSO 0%, positive control 100%. activation, % at 6.8 µM. shares compounds with hcDAF12 agonist. 3,400 tested, under 10 active;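 active = mean percent activation of the reporter above a cutoff set as the average over tested compounds plus their standard deviation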
hcDAF12 conf: H. contortus DAF-12 receptor agonists, confirmation, cell-based, luminescence, HEK293, lit1-tk-luc, triplicate; shares compounds with hcDAF12 agonist; HEK293 hcDAF-12 lit1-tk-luc reporter; % of Δ7-dafachronic acid response; activation, % at 6.8 µM; hit rate 61% among 3,400;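 active = mean activation across triplicate tests above the threshold derived from the earlier primary screen, cut at about 5.5% in these data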;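 note: 0% = DMSO only wells and 100% = 3 µM Δ7-dafachronic acid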
hgDAF12 ag: H. glycines DAF-12 receptor agonists, confirmation, cell-based, luminescence, HEK293, GAL4-LBD fusion; shares compounds with hgDAF-12 ag; HEK293 GAL4-hgDAF12 luciferase reporter, agonist mode; percent of butyrate response; activation, % at 6.8 µM; hit rate 80% among 3,300;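 active = mean activation over triplicate wells above the hit cutoff derived from the earlier primary screen, cut at about 11% in these data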;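 note: 0% = DMSO low control and 100% = 2 mM sodium butyrate high control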
LXR ag 2: LXR agonists, Gal4 luciferase reporter, confirmation, counter-screen for hgDAF-12 agonist project, cell-based, luminescence, HEK293, H. glycines campaign; shares compounds with hgDAF-12 ag; activation, % at 6.8 µM; 3,300 tested, under 10 active; 24 h; AID 743051, 2013;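 active = mean activation of the triplicate above a set limit carried over from the primary screen, none filed active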
* marks the source's active call; other numbers are inactive results; x = not tested or not shown. This is a sample that favours compounds with a hit; in the whole collection about 5.7% have one here.

SMILES	AHR activator	DAX1 inh-1	hcDAF12 agonist	DAX1 inh-2	hgDAF-12 ag	ssDAF12 agonist	DAX1 inh confirm	SF1 mutant ctr	LXR ag	hcDAF12 conf	hgDAF12 ag	LXR ag 2
Nc1ccc2c(c1)C(=O)c1ccccc1C2=O	29	10*	7.3*	2	17*	1	7.2*	5.0*	0	2	18*	1
CN(C)c1ccc(C(=S)NCc2ccco2)cc1	12	5.2*	7.5*	-2	16*	0.9*	11*	5.6*	2	10*	20*	1
O=C(OCC(=O)N1CCCC1)c1ccc(Cl)c([N+](=O)[O-])c1	-1	0	1	0	2	-2	x	x	x	x	x	x
COc1ccc(C2=Nn3c(nnc3-c3ccccn3)SC2)cc1	-2	-1	-1	0	-1	-2	x	x	x	x	x	x
Cn1c(-c2ccccc2)c(/C=N/NC(=O)c2ccc(O)cc2)c2ccccc21	35	4.5*	1	8.7*	14*	0	12*	7.6*	x	x	22*	0
CN(C(=O)/C=C/c1cnc2ccccc2c1)C1CCCCC1	-4	7.8*	8.1*	-1	17*	0.9*	17*	9.9*	1	6.3*	15*	1
Cn1cc(/C=C2\SC(=S)N(NC(=O)c3cccc(Cl)c3)C2=O)c2ccccc21	x	0	-1	0	3	-1	x	x	x	x	x	x
C=CCNC(=S)Nc1cccc2ccccc12	4	1	0	0	1	-1	x	x	x	x	x	x
Cc1ccc(/C=C/c2nc3ccccc3c(=O)[nH]2)cc1	9	5.8*	8.7*	0	16*	1.5*	14*	4.2*	2	9.4*	18*	1
Cc1cccc(C(=O)OCC(=O)N2CCc3ccccc3C2)c1O	1	0	1	0	2	0	x	x	x	x	x	x
O=C1c2cccnc2C(=O)N1CO	4	0	-1	1	0	-1	x	x	x	x	x	x
CC(=O)c1sc(NC(=O)c2ccc(C(C)(C)C)cc2)nc1C	-6	7.6*	6.2*	1	13*	1	14*	9.6*	x	x	19*	1
CCC(C)OC(=O)C1C(c2ccccc2)C(C(=O)O)C1c1ccccc1 (configuration not stated)	1	-1	-1	1	-3	-1	x	x	x	x	x	x
Cc1ccn2c(Cc3ccccc3)c(-c3ccc(F)cc3)nc2c1	x	5.9*	0	2	16*	0	3	2	x	x	11*	0
O=C(N/N=C/c1cccc(O)c1)c1ccc2c(c1)OCCO2	-5	19*	13*	-1	18*	1.1*	17*	9.4*	2	8.5*	18*	1
CC(=O)OCC(=O)Nc1ccc(N=Nc2ccccc2)cc1	1	4.8*	4	0	17*	1	10*	6.0*	x	x	14*	1
N/C(Cc1ccccc1Sc1ccccc1)=N\O	-3	0	-2	-2	3	-2	x	x	x	x	x	x
Cc1ccc(NC(=O)c2ccc(Cl)nc2)cc1	20	2	8.7*	4	14*	1.4*	x	x	0	8.2*	9	0
Cc1ccc2nc(-c3ccc(NC(=O)COC(=O)c4ccc(=O)[nH]c4)cc3)sc2c1	-3	8.4*	11*	1	22*	1.2*	14*	8.5*	2	11*	23*	1
COc1cccc(OC)c1C(=O)Nc1nnc(-c2cccs2)s1	26	0	1	0	1	0	x	x	x	x	x	x
Cc1ccc(-c2onc3ccc(C4OCCO4)cc23)cc1	15	5.3*	4	-3	14*	0	1	-6	x	x	3	0
NC(=O)c1cc2ccc(O)cc2oc1=NCc1ccccc1	5	1	2	1	6	-1	x	x	x	x	x	x
O=C(Cc1cccs1)N/N=C/C=C\c1ccco1	6	0	0	1	-1	-1	x	x	x	x	x	x
Cc1cccc(-c2noc(-c3ccc4c(c3)OCO4)n2)c1	21	4.8*	4	-1	13*	0	13*	5.0*	x	x	14*	1
O=C1Nc2ccc(Br)cc2C1(O)Cc1ccccn1 (configuration not stated)	9	1	2	0	1	-1	x	x	x	x	x	x
Fc1ccc(-c2nnc(-c3ccc4ccccc4c3)o2)cc1	x	7.0*	8.0*	1	20*	2.1*	11*	5.2*	2	12*	x	x

From PubChem BioAssay
